Measured values published in PubChem BioAssay (EPA / NIEHS).
Activity calls are given as the source filed them. Rule for the calls: active = hit-call score of the fitted dose curve at least 0.9, where 1 is the maximum; inactive = score below 0.9.

How the values were obtained:
Settings in all cases: mRNA level, 48 h; actives raise or lower the signal
[1] = read-out: matrix metalloproteinase-3 (MMP3), MMP3 (gene 4314); assay: LTEA_HepaRG_MMP3: Life Technologies and Expression Analysis (LTEA) Assay for matrix metalloproteinase-3 (MMP3) using HepaRG (AID 2283519)
In short: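 Fluidigm-based TaqMan qRT-PCR, normalized to ACTB, GAPDH and POLR2A and fitted bidirectionally versus 0.5% DMSO, measured transcript levels. Treatment: duplicate 48 h exposures of HepaRG cells, ~100,000/well, to eight half-log concentrations topping at 100 uM.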

[2] = read-out: Paternally Expressed 10 (PEG10), PEG10 (gene 23089); assay: LTEA_HepaRG_PEG10: Life Technologies and Expression Analysis (LTEA) Assay for Paternally Expressed 10 (PEG10) using HepaRG (AID 2283520);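 for AC50: PEG10 transcript by qRT-PCR normalised to ACTB GAPDH and POLR2A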
In short: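 Human HepaRG cultures are dosed for 48 h across an eight-point half-log series starting at 100 uM, with 0.5% DMSO as vehicle and baseline. Gain or loss of PEG10 transcript is measured by qRT-PCR and fitted in both directions.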

[3] = read-out: Nuclear factor NF-kappa-B p105 subunit (Homo sapiens) (UniProt P19838); assay: LTEA_HepaRG_NFKB1: Life Technologies and Expression Analysis (LTEA) Assay for Nuclear Factor Kappa B Subunit 1 (NFKB1) using HepaRG (AID 2283521)
In short: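 HepaRG, 48 h exposure; 8-pt half-log series from 100 uM in 0.5% DMSO; duplicates. Readout: NFKB1 mRNA by qRT-PCR (Fluidigm arrays), housekeeping-normalized. Gain/loss fit vs DMSO baseline.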

[4] = read-out: Protein phosphatase 2A (PPP2R4), PTPA (gene 5524); assay: LTEA_HepaRG_PPP2R4: Life Technologies and Expression Analysis (LTEA) Assay for Protein phosphatase 2A (PPP2R4) using HepaRG (AID 2283522)
In short: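 Cells were plated, cultured 48 h, switched to serum-free induction medium, then dosed for 48 h (8 points, max 100 uM, 0.5% DMSO). RNA was isolated and PPP2R4 expression measured by TaqMan qRT-PCR.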

[5] = read-out: Phosphatase and tensin (PTEN), PTEN (gene 5728); assay: LTEA_HepaRG_PTEN: Life Technologies and Expression Analysis (LTEA) Assay for Phosphatase and tensin (PTEN) using HepaRG (AID 2283523)
In short: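 Read-out: TaqMan qRT-PCR of PTEN transcript, normalized to three housekeeping genes, fitted in both directions against 0.5% DMSO. Differentiated human HepaRG cultures received chemicals for 48 h, eight-point half-log series topping at 100 uM.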

[6] = read-out: solute carrier (SLC22A1), SLC22A1 (gene 6580); assay: LTEA_HepaRG_SLC22A1: Life Technologies and Expression Analysis (LTEA) Assay for solute carrier (SLC22A1) using HepaRG (AID 2283524);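 for AC50: differentiated human HepaRG liver cells in serum-free induction medium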
In short: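 Transcript level of SLC22A1 quantified by qRT-PCR (normalized to three housekeeping genes) after 48 h chemical exposure of HepaRG cells, eight concentrations up to 100 µM, half-log steps, 0.5% DMSO vehicle. Gain or loss relative to DMSO fitted bidirectionally.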

[7] = read-out: Pyruvate Dehydrogenase Kinase 4 (PDK4), PDK4 (gene 5166); assay: LTEA_HepaRG_PDK4: Life Technologies and Expression Analysis (LTEA) Assay for Pyruvate Dehydrogenase Kinase 4 (PDK4) using HepaRG (AID 2283525)
In short: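 Readout is qRT-PCR of PDK4 transcript, normalized to three housekeeping genes, with bidirectional fitting against 0.5% DMSO vehicle. Differentiated HepaRG cells were treated 48 h in serum-free induction medium, duplicate wells, eight-point half-log series topping at 100 uM.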

[8] = read-out: NAD(P)H dehydrogenase [quinone] 1 (NQO1), NQO1 (gene 1728); assay: LTEA_HepaRG_NQO1: Life Technologies and Expression Analysis (LTEA) Assay for NAD(P)H dehydrogenase [quinone] 1 (NQO1) using HepaRG (AID 2283526)
In short: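 Transcript induction or suppression is quantified by qRT-PCR in human HepaRG liver cells dosed for 48 hours. Eight half-log concentrations topping at 100 uM are used, with 0.5% DMSO as vehicle and baseline.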

[9] = read-out: Nuclear factor erythroid 2-related factor 2 (Homo sapiens) (UniProt Q16236); assay: LTEA_HepaRG_NFE2L2: Life Technologies and Expression Analysis (LTEA) Assay for Nuclear factor erythroid 2-related factor 2 (NFE2L2) Transcription Factor using HepaRG (AID 2283527)
In short: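 NFE2L2 transcript level was read by qRT-PCR (housekeeping ACTB/GAPDH/POLR2A normalisation) after 48 h chemical treatment of HepaRG in serum-free induction medium. Duplicate 8-point half-log curves, top 100 uM, 0.5% DMSO vehicle; up- or down-regulation fitted against vehicle.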

[10] = read-out: succinate dehydrogenase complex iron sulfur subunit B (SDHB), SDHB (gene 6390); assay: LTEA_HepaRG_SDHB: Life Technologies and Expression Analysis (LTEA) Assay for succinate dehydrogenase complex iron sulfur subunit B (SDHB) using HepaRG (AID 2283528)
In short: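 Readout is SDHB transcript level by qRT-PCR, normalised to three housekeeping genes and fitted bidirectionally against 0.5% DMSO vehicle. Human HepaRG cells were treated for 48 h at up to 100 uM.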

Measured: AC50

Chain of Nuclear factor erythroid 2-related factor 2 (Homo sapiens) (Q16236 whole entry, looked up): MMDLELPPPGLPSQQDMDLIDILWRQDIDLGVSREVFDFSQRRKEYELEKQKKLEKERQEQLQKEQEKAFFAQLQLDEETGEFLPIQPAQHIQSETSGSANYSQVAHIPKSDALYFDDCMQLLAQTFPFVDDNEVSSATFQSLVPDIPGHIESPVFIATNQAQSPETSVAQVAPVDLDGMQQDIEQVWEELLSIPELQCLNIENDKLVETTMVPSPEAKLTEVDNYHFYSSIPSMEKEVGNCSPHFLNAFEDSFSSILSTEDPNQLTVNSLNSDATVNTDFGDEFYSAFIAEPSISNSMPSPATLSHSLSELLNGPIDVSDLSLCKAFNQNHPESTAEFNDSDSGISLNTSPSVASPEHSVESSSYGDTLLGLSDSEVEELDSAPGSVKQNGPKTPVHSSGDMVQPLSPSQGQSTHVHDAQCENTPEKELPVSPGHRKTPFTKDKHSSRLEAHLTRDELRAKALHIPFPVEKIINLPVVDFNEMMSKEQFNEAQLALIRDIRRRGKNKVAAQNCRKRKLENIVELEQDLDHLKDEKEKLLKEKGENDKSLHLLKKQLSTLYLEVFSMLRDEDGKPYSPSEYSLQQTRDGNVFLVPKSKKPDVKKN
Chain of Nuclear factor NF-kappa-B p105 subunit (Homo sapiens) (P19838 whole entry, looked up): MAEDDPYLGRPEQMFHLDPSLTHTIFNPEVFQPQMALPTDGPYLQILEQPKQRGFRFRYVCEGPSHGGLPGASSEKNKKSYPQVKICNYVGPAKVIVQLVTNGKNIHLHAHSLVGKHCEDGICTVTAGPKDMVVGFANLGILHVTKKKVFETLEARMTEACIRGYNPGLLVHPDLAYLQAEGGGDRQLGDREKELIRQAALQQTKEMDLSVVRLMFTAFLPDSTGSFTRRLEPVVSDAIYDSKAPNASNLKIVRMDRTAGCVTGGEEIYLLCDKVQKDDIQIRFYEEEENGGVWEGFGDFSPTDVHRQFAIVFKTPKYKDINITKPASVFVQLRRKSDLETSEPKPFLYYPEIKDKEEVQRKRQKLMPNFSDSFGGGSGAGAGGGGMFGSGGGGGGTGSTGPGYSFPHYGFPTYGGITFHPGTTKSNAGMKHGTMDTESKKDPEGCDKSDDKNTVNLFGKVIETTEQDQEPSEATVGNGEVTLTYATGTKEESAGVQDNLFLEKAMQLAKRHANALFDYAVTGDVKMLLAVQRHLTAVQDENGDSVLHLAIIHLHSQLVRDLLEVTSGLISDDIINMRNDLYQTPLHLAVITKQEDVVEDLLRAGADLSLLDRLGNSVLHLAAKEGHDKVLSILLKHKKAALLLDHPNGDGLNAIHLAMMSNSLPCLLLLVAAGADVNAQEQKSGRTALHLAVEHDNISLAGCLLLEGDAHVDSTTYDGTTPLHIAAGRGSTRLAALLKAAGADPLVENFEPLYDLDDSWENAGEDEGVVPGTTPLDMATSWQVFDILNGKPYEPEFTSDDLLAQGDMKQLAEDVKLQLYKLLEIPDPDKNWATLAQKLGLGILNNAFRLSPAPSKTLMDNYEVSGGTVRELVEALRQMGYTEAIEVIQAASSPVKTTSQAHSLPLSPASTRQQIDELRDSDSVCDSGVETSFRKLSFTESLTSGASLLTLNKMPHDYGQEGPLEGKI

Nc1ccc(S(=O)(=O)c2ccc(N)cc2)cc1
active: [3] 0.353 µM
inactive: all other assays above

COc1cc(C=O)ccc1O
inactive: all assays above

CCCCCCCCCCCC(=O)OC
inactive: all assays above

CCCCCCCCCCC
inactive: all assays above

Cc1cccc(C)c1O
inactive: all assays above

Cc1cccc([N+](=O)[O-])c1C
inactive: all assays above

COc1ccc(C)cc1N
inactive: all assays above

CCCCOC(=O)CCCCCCCCC(=O)OCCCC
inactive: all assays above

CCCCCCC(=O)OCC
inactive: all assays above

O=c1c(O)c(-c2ccc(O)c(O)c2)oc2cc(O)cc(O)c12
inactive: all assays above

NC(=O)Cn1c(=O)cc(CCN2CCN(c3nccc4sccc34)CC2)c2ccc(F)cc21
active: [2] 50 µM
inactive: all other assays above

CC(=O)Oc1ccccc1C(=O)O
inactive: all assays above

Cc1oc(-c2ccccc2)nc1CCOc1cccc2c1ccn2CCC(=O)O
active: [6] 79.6 µM | [7] 1.1 µM | [9] 74.8 µM
inactive: all other assays above

CCCCCCOCCO
inactive: all assays above

CCCCCCCC=O
inactive: all assays above

CCCCC(CC)COC(=O)CC(C(=O)OCC(CC)CCCC)S(=O)(=O)O (stereo not drawn)
active: [2] 89 µM | [4] 80.9 µM | [5] 80.9 µM | [6] 50 µM | [10] 86.7 µM
inactive: [1] | [3] | [7] | [8] | [9]

Clc1cc(Cl)c(Cl)cc1Cl
inactive: all assays above

CC1=C(/C=C/C(C)=C/C=C/C(C)=C/CO)C(C)(C)CCC1
active: [1] 23.1 µM | [6] 10.4 µM | [8] 52.2 µM
inactive: all other assays above

NCC1(Cc2noc(=O)[nH]2)CCCCC1
inactive: all assays above

Cc1ccc(N(C)C)cc1
inactive: all assays above

Cc1ccc(C)c(O)c1C
inactive: all assays above

CC(CO)OC(C)CO (stereo not drawn) (tested in a mixture with another compound)
inactive: all assays above

Cc1nc(-c2ccc3c(c2)CCN(CCC2CCC(NC(=O)/C=C/c4ccc(F)cc4)CC2)CC3)no1 (stereo not drawn)
inactive: all assays above

CNC(=O)[C@H]1O[C@@H](n2cnc3c(NCc4cc(Cl)ccc4OCc4cc(C)no4)ncnc32)[C@H](O)[C@@H]1N
inactive: all assays above

CCNc1cccc(C)c1
inactive: all assays above

C=CCOC(=O)c1ccccc1C(=O)OCC=C
inactive: all assays above

O=C(N[C@@H](Cc1ccccc1)[C@@H](O)C(=O)N1C[C@@H](O)[C@@H](O)C1)c1cc2cc(Cl)ccc2[nH]1
active: [2] 50 µM
inactive: all other assays above

COCCOCCOC
active: [3] 2.8 µM | [4] 9.92 µM | [5] 0.243 µM | [8] 0.315 µM | [9] 9.92 µM | [10] 10.9 µM
inactive: [1] | [2] | [6] | [7]

COC(=O)c1ccc(O)cc1
inactive: all assays above

Oc1ccc2ccccc2c1N=Nc1ccccc1
active: [2] 19 µM | [6] 10.5 µM | [9] 1.5 µM
not listed: [7]
inactive: all other assays above

C[Si]1(C)O[Si](C)(C)O[Si](C)(C)O[Si](C)(C)O1
not listed: [7]
inactive: all other assays above

C1CCC(SSC2CCCCC2)CC1
not listed: [7]
inactive: all other assays above

CC1(C)NC(=O)NC1=O
not listed: [7]
inactive: all other assays above

Cc1cccc(Nc2cc(Cl)nc(SCC(=O)O)n2)c1C
not listed: [7]
inactive: all other assays above

Cc1ccc(C)c(C)c1
not listed: [7]
inactive: all other assays above

CCOC(=O)C(C)(C)Oc1ccc(Cl)cc1
not listed: [7]
inactive: all other assays above

CCCCCCCCCCO
not listed: [7]
inactive: all other assays above

O=[N+]([O-])C(CO)(CO)CO
not listed: [9]
inactive: all other assays above

CC(C)(C)c1cc(O)c(C(C)(C)C)cc1O
inactive: [3] | [4] | [9] | [10]
active: [1] 50 µM | [2] 32.5 µM | [5] 87.6 µM | [6] 76.8 µM | [8] 80.6 µM

CCCCCCCCCCCCCCCCCC(=O)O
not listed: [7]
inactive: all other assays above

CN[C@H]1CC[C@@H](c2ccc(Cl)c(Cl)c2)c2ccc(S(N)(=O)=O)cc21
active: [1] 84.1 µM | [3] 81.4 µM | [4] 84.5 µM | [6] 22.4 µM | [9] 81.5 µM
inactive: [2] | [5] | [8] | [10]
